Laboratory results from PubChem BioAssay AID504725 (Broad Institute, 2011).
Entries with a potency or affinity are not part of this list.

target: KSHV LANA C-terminal domain (residues 932-1162) binding to LBS DNA (UniProt O40947); experiment: KSHV LANA DNA-binding disruption – biochemical, fluorescence polarization, cherry-picked samples, dose response (AID 504725); conditions: MBP-C-LANA / FAM-LBS DNA fluorescence polarization, percent change from plate compound-well median; series mostly up to 35 µM; activity change, negative = inhibition: at the top concentration

Activity change, negative = inhibition, inactive:
O=c1c2cc(O)c(O)cc2oc2cc(O)c(C3OC(CO)C(O)C(O)C3O)c(O)c12 (stereo not given) -17.7%
Nc1c(-c2ccccn2)cnn1-c1nc(-c2ccc(F)cc2)cs1 1.14%
Cc1sc2nnn(CC(=O)N3CCN(C(=O)c4ccco4)CC3)c(=O)c2c1C -1.77%
Cc1[nH][nH]c(=O)c1C(c1ccc(-c2ccc(Cl)c(C(=O)O)c2)o1)c1c(C)[nH][nH]c1=O -11.2%
O=C(CC1CCCC1)N1CCN(S(=O)(=O)c2ccccc2)CC1 0.235%
COc1[nH]c(/N=C/c2ccccc2)c(C#N)c1C#N -0.93%
CSc1ncccc1C(=O)OCCCC(=O)c1ccc(F)cc1 3.3%
O=S(=O)(O)c1cc(O)c2cc(Nc3ccccc3)ccc2c1 -17.8%
Cc1cc2nc(SCCN3CCOCC3)[nH]c2cc1C 1.27%
Cn1c(=O)oc2cc(S(=O)(=O)CCC(=O)N3CCN(c4ccccc4F)CC3)ccc21 -10.4%
CCN1/C(=C2/SC(=S)N(NC(C)=O)C2=O)Sc2ccc(OC)cc21 -98.7%
NNC(=S)Nc1ccc(S(=O)(=O)N2CCOCC2)cc1 3.24%
Cc1ccc(C(=O)CCC(=O)Nc2ncccc2C)cc1 2.21%
Cc1cccc(NC(=O)CN2C(=O)NC(C)(c3ccc4ccccc4c3)C2=O)n1 (stereo not given) -1.85%
COc1ccc(CCNC(=O)CNC(=O)Cn2ccc3ccccc3c2=O)cc1OC 0.222%
Fc1ccc(-c2cc(C(F)(F)F)nc(-n3cc(Cl)cn3)n2)cc1 -2.03%
Brc1c(CSc2nncc3ccccc23)nc2ccccn12 1.03%
CC[C@H](C)[C@H](NC(N)=O)C(=O)Nc1ccc(NC(C)=O)cc1 3.35%
COc1ccc(/C=N/NC(=O)c2ccc3nc[nH]c3c2)c(OC)c1 -4.41%
CCOC(=O)C1=C(O)/C(=C/c2cc(C)n(-c3ccccc3)c2C)N=C1C -2.16%
